High-throughput results from PubChem BioAssay.
This is a sample that favours compounds with a hit; in the whole collection about 19% have one here.
IL-1B inflam inh: qHTS for Inhibitors of Inflammasome Signaling: IL-1-beta AlphaLISA Primary Screen; THP-1 LPS/ATP IL-1B secretion, AlphaLISA, 16 h; stronger effect = lower value; activity change, % at 57.5 µM; actives 4.7% (n = 360,000); AID 743279, 2014; in the data active = activity change below about -50%; inconclusive = mostly about -30% to -49%
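Secreted IL-1B measured by AlphaLISA bead assay after 16 h compound exposure of THP-1 cells; compounds (final up to 57.5 uM) added 1 h before LPS (250 ng/mL) and ATP (1.25 mM) stimulation; lower signal means less secretion.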
HT1080-NT tox: qHTS for induction of synthetic lethality in tumor cells producing 2HG: qHTS for the HT-1080-NT fibrosarcoma cell line. Potency, µM (doses to about 46.1 µM), for inactives: at the top dose activity, negative = less viability, most hits filed as cytotoxic. HT-1080-NT fibrosarcoma viability, CellTiter-Glo ATP luminescence, 48 h. actives 1.6% (n = 360,000). AID 686970, 2013;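 note: NT is the 2HG producing partner of a matched IDH1 knockdown line; potency is the fitted concentration of half-maximal effect; 0% = DMSO-treated cells and -100% = media-only wells without cells; nearly all actives have a fitted effect of over 55% in size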
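Luminescent CellTiter-Glo readout after 48 hours of compound exposure at 37 degrees C defined viability of HT-1080-NT cells. Activity was normalized to DMSO wells and cell-free media wells; concentration-response curves were fitted and assigned curve classes.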
HT1080 IDH1KD tx: qHTS for induction of synthetic lethality in tumor cells producing 2HG: qHTS for the HT-1080-IDH1KD cell line; HT-1080 IDH1 knockdown viability, ATP luminescence, 48 h; Potency, µM (series often up to 46.1 µM), for inactives: top-dose activity, negative = toxicity, most hits filed as cytotoxic; actives 2% (n = 360,000);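 note: potency is the fitted concentration of half-maximal effect; 0% = DMSO wells and -100% = cell-free medium wells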
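Cytotoxicity counter-line: IDH1KD HT-1080, 48 h, CellTiter-Glo. Curves classed by r2, magnitude and activity.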
DT40 TDP1 no CPT: qHTS for Inhibitors of human tyrosyl-DNA phosphodiesterase 1 (TDP1): qHTS in cells in absence of CPT. Potency, µM (titrated, usually from 46.2 µM), for inactives: at the highest dose activity change, negative = growth inhibition, most hits filed as inhibitors. DT40 Tdp1-/- hTDP1 cells, no CPT, ATP luminescence, 48 h. actives 15% (n = 420,000); note: potency is the fitted concentration of half-maximal effect; nearly all actives have a fitted effect of over 55% in size
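A cellular qHTS used chicken DT40 cells lacking endogenous Tdp1 but carrying stably transfected human TDP1. Compounds were applied without camptothecin, and cell growth kinetics were judged by ATP-dependent luminescence after ≥48 hr.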
TDP1 cell CPT: qHTS for Inhibitors of human tyrosyl-DNA phosphodiesterase 1 (TDP1): qHTS in cells in presence of CPT. chicken DT40 Tdp1-/-;hTDP1 cells + 20 nM CPT, ATP luminescence, 48 h. Potency, µM (top dose mostly 46.2 µM), without a hit: at the top dose activity change, negative = growth inhibition, most hits filed as inhibitors. actives 12% (n = 420,000). AID 686979, 2013; note: potency is the fitted concentration of half-maximal effect; nearly all actives have a fitted effect of over 55% in size
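Chicken DT40 Tdp1-/- cells stably complemented with human TDP1 were seeded at 400 cells/well in medium containing 20 nM camptothecin, exposed to pin-transferred compounds, and grown at 37 °C for at least 48 hr. Viability was read as ATP luminescence.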
uPA generation: qHTS for Inhibitors of Cell Surface uPA Generation; actives 0.31% (n = 330,000); Potency, µM (highest dose often 38.3 µM), inactives show at the top dose activity change, negative = inhibition, most hits filed as inhibitors; cell surface uPA generation assay, qHTS; active = well fitted inhibition curve with a large enough effect; inconclusive = small, poorly fitted or top-dose-only effect; inactive = no such curve, though single readings can be large or run the other way; tested in mouse RAW 264.7 cells; note: potency is the fitted concentration of half-maximal effect; nearly all actives have a fitted effect of over 55% in size
An asterisk follows results filed as active; ? = inconclusive; nt = no result shown. Unless noted, calls come from the whole dose curve; as a rule, active = well fitted curve in the direction sought with a large enough effect; inconclusive = small, poorly fitted or top-dose-only effect, or another doubt; inactive = no such curve, though single readings can be large; an effect the other way counts as inactive or inconclusive. Unless noted, % is set by controls: 0 for no effect and ±100 for the full control effect.

SMILES | IL-1B inflam inh | HT1080-NT tox | HT1080 IDH1KD tx | DT40 TDP1 no CPT | TDP1 cell CPT | uPA generation
COc1ccccc1C(=O)Nc1ccc2c(c1)n(C)c(=O)n2C | ? | 0% | 3% | -3% | 1% | -8%
COc1cccc(NC(=O)CN(C)C(=O)c2cc3c(s2)CCC3)c1 | 0 | 3% | 6% | -2% | 8% | 3%
O=C(Nc1cccc(Cl)c1)Nc1ccc(Br)cc1F | -59* | -20% | -28% | 12µM* | 21µM* | -7%
COc1ccc(CN2CCc3ccc(NC(=O)CCc4ccccc4OC)cc3C2)c(O)c1 | ? | -18% | ? | 23µM* | 15µM* | -11%
COc1ccc(-c2csc3ncnc(N4CCN(S(=O)(=O)c5ccc(Cl)s5)CC4)c23)cc1 | 52 | -14% | -18% | 29µM* | ? | 9%
C[C@@H]1C[C@H]2[C@@H]3CCC4=CC(=O)C=C[C@]4(C)[C@@]3(F)C(O)C[C@]2(C)[C@@]1(O)C(=O)CO (some centres not stated) | nt | nt | nt | -26% | 5% | nt
O=c1[nH][nH]c2c1[C@H](CCc1cccc(Cl)c1)O[C@H](C1CCCC1)C2 | -20 | ? | 7.3µM* | ? | ? | nt
COc1ccccc1NC(=O)c1cc2c([nH]c1=O)CC(C)(C)CC2=O | nt | nt | nt | -2% | -1% | nt
CCC(=O)N1CCCC(C(=O)Nc2nc3ccccc3[nH]2)CC1 (configuration not stated) | 18 | 23% | 20% | -4% | -5% | nt
CN(C)c1nc(N/N=C\c2ccc(Cl)c([N+](=O)[O-])c2)nc(Nc2ccc(F)cc2)n1 | -90* | ? | ? | 5.2µM* | 5.2µM* | -19%
COc1ccc(NC(=O)N2CCC3(CC2)CCN(C(=O)c2ccco2)CC3)cc1 | nt | nt | nt | -20% | 6% | nt
O=C(CSc1ncnc2c1oc1ccccc12)Nc1ccccc1F | 48 | 4% | -1% | -11% | -5% | 14%
CN1C(=O)/C(=C\C(=O)c2cccs2)c2ccccc21 | -103* | 10µM* | ? | 9.2µM* | 13µM* | -4%
COC(=O)[C@@]12C[C@@H](CC(=O)N3CCN(C(=O)c4ccco4)CC3)C(=O)N(CCc3ccc(OC)c(OC)c3)C1=CCC(C)(C)C2 | -51* | 18% | 8% | ? | ? | nt
COc1ccc(CCNC(=O)C(C)n2nc(C)c3sc4ccccc4c3c2=O)c(OC)c1 (configuration not stated) | nt | nt | nt | 16µM* | 21µM* | nt
Cc1cccc(-c2nc(SCC(=O)Nc3cccc(C(F)(F)F)c3)n3[nH]c(=O)cc3n2)c1 | nt | nt | nt | -6% | -5% | nt
CCOc1ccc2c(c1)n([O-])c1c([n+]2=O)CCCC1 | 10 | 2% | 10% | ? | 13µM* | 0%
CCOc1ccc(NC(=O)C2C3CC/C=C\CCC32)cc1 (configuration not stated) | -11 | -11% | -10% | -15% | 8% | 10%
CCOc1ccc(-n2c(SCc3ccc([N+](=O)[O-])cc3)nnc2-c2ccc(OC)cc2)cc1 | -26 | -9% | -17% | 29µM* | 18µM* | 4%
Cc1cccc(NC(=O)c2c([N+](=O)[O-])cnn2C)c1 | -7 | -5% | 0% | -4% | -1% | -13%
